# About 83,000 compounds went through this panel and 20% of them were active in at least one assay; those are over-represented in the sample as a whole.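 Single-concentration screen, 48 h exposure, 96-well plates. Endpoint: percent growth. Below 10 = active.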 A number with no mark means an inactive call. Activity calls are given as the source filed them.
# Legend:
# Assay in all cases: NCI-60 one-dose screen, 48 h (100 = growth as untreated, 0 = no growth, -100 = all killed)
# Settings in all cases: 10 µM unless noted
# SR leukemia = tested on: SR leukemia
# RPMI-8226 leukemia = tested on: RPMI-8226 leukemia
# OVCAR-8 ovarian = tested on: OVCAR-8 ovarian
# OVCAR-5 ovarian = tested on: OVCAR-5 ovarian
# OVCAR-4 ovarian = tested on: OVCAR-4 ovarian
# SK-OV-3 ovarian = tested on: SK-OV-3 ovarian
# IGROV1 ovarian = tested on: IGROV1 ovarian
# OVCAR-3 ovarian = tested on: OVCAR-3 ovarian
# HS 578T breast = tested on: HS 578T breast
# NCI/ADR-RES ovarian = tested on: NCI/ADR-RES ovarian
SMILES,growth (SR leukemia),growth (RPMI-8226 leukemia),growth (OVCAR-8 ovarian),growth (OVCAR-5 ovarian),growth (OVCAR-4 ovarian),growth (SK-OV-3 ovarian),growth (IGROV1 ovarian),growth (OVCAR-3 ovarian),growth (HS 578T breast),growth (NCI/ADR-RES ovarian)
COc1cc(Nc2ncccc2NC(=O)c2cn(Cc3cccc(Oc4ccccc4)c3)nn2)cc(OC)c1,40.8%,71.6%,87.8%,107%,92.7%,96.2%,99.3%,85.3%,79.3%,76%
Cc1[nH]c(C(=O)Nc2ccc(C(N)=O)cc2NC(C)C)c(Cl)c1Cl,103%,87.8%,92.4%,104%,92.4%,113%,85.1%,96.3%,82.6%,88.2%
C=C(c1ccc(C(=O)O)cn1)c1cc2c(cc1C)C(C)(C)CCC2(C)C,82.7%,66.5%,83.7%,121%,85.2%,75.5%,98.9%,87.6%,69.5%,83.6%
CCOC(=O)c1n[nH]n2c1nc(=O)c1cnn(C)c12,85.3%,101%,102%,112%,102%,101%,108%,101%,105%,103%
CCN1C(=O)N(CC)C2C1NN=C1SCC(=O)N12 (stereo not given),95.7%,80.6%,66.3%,95.8%,32.6%,105%,27.2%,24.5%,98.4%,84.6%
C/C(=C(\c1ccc(OCCN2CCCCCC2)cc1)c1ccc(OC(=O)Cc2ccccc2)cc1)c1ccc(Cl)cc1,-44.9% (active),-40.2% (active),9.9% (active),67.6%,36.7%,60.7%,64.5%,19.8%,23.4%,56.6%
CCOC(=O)c1cn2ncnc(Oc3ccc(NC(=O)NC4CC4)c(F)c3)c2c1C,84.6%,84.6%,99.7%,103%,69.7%,111%,99.3%,113%,103%,99.3%
CNCc1cccc2c1OCCOCCN(C)C(=O)CN(C)S(=O)(=O)c1ccc(cc1)-c1cnc(N)c(n1)C(=O)N2,-16.9% (active),88.8%,2.03% (active),33.8%,42.4%,8.28% (active),51.4%,-25.3% (active),63.3%,102%
O=C(CCCCCCCCC(=O)N/N=C\c1cc(Cl)ccc1O)N/N=C\c1cc(Cl)ccc1O,14.1%,31.9%,25.9%,62%,23%,41.1%,30.2%,31.4%,66.3%,17.4%
NNC(=S)N/N=C/c1ccccn1,5.56% (active),28.9%,20%,40.3%,29.2%,24.3%,40.2%,21.7%,31.8%,17.8%
Cc1ccc2[nH]c(=O)c3c(c2c1)OC(N)=C(C#N)C31C(=O)c2cccc3cccc1c23 (stereo not given),92.9%,97.8%,103%,97.4%,89.4%,105%,90%,101%,93.9%,102%
CC1(C)C2CC=C(/C=N/NC(=O)C3CCC(=O)N3)C1C2 (stereo not given),116%,103%,105%,107%,101%,106%,109%,112%,104%,105%
CCOC(=O)c1c(C)c2c(n1C)CSc1cc(S(=O)(=O)c3ccccc3)c(=O)[nH]c1-2,45% [100 µM],28.9% [100 µM],34.4% [100 µM],62.4% [100 µM],26.4% [100 µM],26.8% [100 µM],30.6% [100 µM],18.5% [100 µM],53.6% [100 µM],18.6% [100 µM]
